# PfM18AAP inh = PfM18AAP enzyme inhibition; 1.2% of 290,000 active; inhibition, % at 7.35 µM; AID 1822; recombinant PfM18AAP, H-Glu-NHMec fluorogenic cleavage;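 active = inhibition above the campaign mean inhibition over all tested compounds plus 3 SD, cut at about 28% in these data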;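 also: 0% = plate median of test compound wells and 100% = 2 mM ZnCl2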
# Rin1 Abl inh = blocks binding of human Rin1 to Abl; P00519+Q13671; TR-FRET Rin1/Abl binding, biochemical; inhibition, % at 7.35 µM; 0.4% of 360,000 active; AID 588664; in the data active = inhibition above about 5%, passing the limit was not always enough
# Target sequence (P00519 whole entry, looked up): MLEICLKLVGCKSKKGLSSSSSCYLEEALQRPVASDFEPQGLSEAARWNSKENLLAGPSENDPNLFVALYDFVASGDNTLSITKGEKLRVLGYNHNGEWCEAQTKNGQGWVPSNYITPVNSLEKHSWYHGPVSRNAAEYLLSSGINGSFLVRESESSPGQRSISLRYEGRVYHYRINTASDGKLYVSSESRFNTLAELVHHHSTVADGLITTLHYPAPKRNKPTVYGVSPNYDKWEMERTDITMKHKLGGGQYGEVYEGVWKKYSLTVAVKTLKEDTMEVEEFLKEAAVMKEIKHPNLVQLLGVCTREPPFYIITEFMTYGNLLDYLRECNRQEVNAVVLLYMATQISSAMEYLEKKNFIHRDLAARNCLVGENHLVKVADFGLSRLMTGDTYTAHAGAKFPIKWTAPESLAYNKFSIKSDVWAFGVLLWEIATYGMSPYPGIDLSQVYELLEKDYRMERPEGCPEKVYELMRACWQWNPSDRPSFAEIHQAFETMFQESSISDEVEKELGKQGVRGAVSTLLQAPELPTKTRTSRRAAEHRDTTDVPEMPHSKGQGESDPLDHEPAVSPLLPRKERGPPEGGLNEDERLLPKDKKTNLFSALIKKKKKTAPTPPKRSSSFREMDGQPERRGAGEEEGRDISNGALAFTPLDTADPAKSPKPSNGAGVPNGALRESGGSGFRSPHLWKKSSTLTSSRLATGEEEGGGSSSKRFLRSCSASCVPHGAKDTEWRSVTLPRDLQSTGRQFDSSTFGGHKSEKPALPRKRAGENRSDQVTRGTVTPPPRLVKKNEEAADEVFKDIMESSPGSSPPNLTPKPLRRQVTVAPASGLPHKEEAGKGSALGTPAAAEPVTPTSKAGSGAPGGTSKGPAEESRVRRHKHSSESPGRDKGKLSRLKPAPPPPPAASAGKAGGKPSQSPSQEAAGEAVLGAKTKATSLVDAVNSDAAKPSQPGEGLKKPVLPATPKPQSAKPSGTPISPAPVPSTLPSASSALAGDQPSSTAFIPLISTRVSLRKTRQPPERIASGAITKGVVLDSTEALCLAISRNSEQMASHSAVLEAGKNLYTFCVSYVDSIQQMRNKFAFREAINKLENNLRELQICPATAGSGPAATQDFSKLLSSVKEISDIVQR
# Target sequence (Q13671 whole entry, looked up): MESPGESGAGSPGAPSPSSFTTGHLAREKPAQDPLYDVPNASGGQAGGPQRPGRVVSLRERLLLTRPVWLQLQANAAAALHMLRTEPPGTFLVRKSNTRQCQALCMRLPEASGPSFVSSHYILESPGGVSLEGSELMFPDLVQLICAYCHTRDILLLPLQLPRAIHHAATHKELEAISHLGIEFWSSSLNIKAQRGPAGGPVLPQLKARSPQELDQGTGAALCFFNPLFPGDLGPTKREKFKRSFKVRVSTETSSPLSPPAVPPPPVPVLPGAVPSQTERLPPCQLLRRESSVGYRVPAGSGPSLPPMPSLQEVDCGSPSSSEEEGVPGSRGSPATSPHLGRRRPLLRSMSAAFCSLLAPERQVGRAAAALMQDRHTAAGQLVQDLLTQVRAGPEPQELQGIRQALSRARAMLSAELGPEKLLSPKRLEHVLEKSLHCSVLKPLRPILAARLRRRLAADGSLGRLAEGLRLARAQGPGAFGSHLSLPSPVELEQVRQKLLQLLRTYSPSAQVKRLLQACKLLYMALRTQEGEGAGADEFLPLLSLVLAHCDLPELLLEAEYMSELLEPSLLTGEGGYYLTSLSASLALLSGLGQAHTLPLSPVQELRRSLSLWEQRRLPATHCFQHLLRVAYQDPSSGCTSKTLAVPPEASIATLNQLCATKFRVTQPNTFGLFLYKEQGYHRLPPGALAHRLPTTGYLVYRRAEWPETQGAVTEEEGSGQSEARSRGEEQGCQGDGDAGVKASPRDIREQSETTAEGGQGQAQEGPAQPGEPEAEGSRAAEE
# CTSL1 counter = blocks F. hepatica cathepsin L1 in PFM18AAP counter-screen | recombinant F. hepatica cathepsin L1, Z-Leu-Arg-MCA fluorescence | inhibition, % at 5.96 µM | 0.49% of 300,000 active | AID 1906;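 active = inhibition above the mean of all tested compounds plus 3 SD, set per screening campaign, cut at about 17% in these data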;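 also: 0% = plate median of test compound wells and 100% = 1 µM Z-Phe-Ala-diazomethylketone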
# Calb FLC = C. albicans growth modulation with fluconazole; C. albicans CaCi-2 (fluconazole-resistant clinical isolate) + fluconazole, Alamar Blue growth, 48 h; growth inhibition, % (no concentration beside the values); 0.57% of 300,000 active;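 active = growth inhibition above about 58% in most replicates, limit read from the data, passing the limit was not always enough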;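 also: all wells also contain fluconazole at 8 µg/ml as a sub-toxic cotreatment; 0% = median of DMSO wells and 100% = median of geldanamycin control wells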
# Active calls of the source: *; / = not tested or not shown. This is a sample that favours compounds with a hit; in the whole collection about 2.1% have one here.
SMILES,PfM18AAP inh,Rin1 Abl inh,CTSL1 counter,Calb FLC
Cc1ccc2cc(/C=C(\C#N)C(N)=O)c(N3CCCCC3)nc2c1,0,-2,1,7
COc1ccc(C2CC(=O)N3CN(Cc4ccco4)CSC3=C2C#N)cc1 (centres undefined),30*,0,0,17
CC(=O)Oc1oc(-c2ccccc2)nc1/C=N/c1ccccn1,-8,0,26*,3
Cc1ccc(C(=O)N/N=C/c2cc(Br)ccc2O)cn1,20,-1,19*,39
Oc1ccc(-c2nc3ncccn3c2Nc2ccc3c(c2)OCO3)cc1,17,-4,2,1
COc1cccc2sc(NN)nc12,22,-1,0,-7
COc1ccc(Cl)cc1C(=O)NCC(=O)OCc1ccccc1,/,0,-28,/
Cc1cc(N(CN2CCCC2=O)C(=O)c2ccc(OC(C)C)cc2)no1,2,-2,19*,-11
c1ccc2c(c1)CCN(c1ncnc3c1[nH]c1ccccc13)C2,/,0,1,92*
O=C(O)c1cccc(N/N=C/c2cn(-c3ccccc3)nc2-c2cccs2)c1,31*,-1,7,21
O=C(Cc1nn[nH]n1)Nc1cc(Cl)cc(Cl)c1,4,4,-3,-5
Oc1ccc(/C=N/NC(=S)Nc2cccnc2)cc1O,60*,0,5,21
Oc1ccc(O)c2c1C1c3ccccc3C2c2ccccc21,81*,/,-2,78*
CCc1ccc(N=C2NC(=O)/C(=C/c3cc(OC)c(O)c(OC)c3)S2)cc1,28*,-1,/,53
O=S(=O)(Nc1ncccn1)c1ccc(-n2cnnn2)cc1,1,2,-1,-3
COC(=O)/C=C/c1ccc2c(c1)OCO2,-3,0,1,-6
CCOc1cc(Br)c(C=O)cc1OCC,1,0,1,-10
COc1ccc(CCn2c(C)cc(C(=O)CCl)c2C)cc1OC,-3,2,44*,-26
O=C1c2nccnc2C(=O)N1c1ccc(F)cc1,0,0,3,6
COc1cc2oc(-c3ccc(O)cc3)cc(=O)c2c(O)c1OC,/,-2,-2,8
CCCC1=NN(c2ccc([N+](=O)[O-])cc2)C(=O)/C1=C\N(C)C,0,-3,-3,-2
Cc1cc(C)cc(NC(=O)c2cccc(NC3=NC4CS(=O)(=O)CC4S3)c2)c1 (centres undefined),4,0,-2,-1
C#CCOc1ccc(C2C3=C(CC(C)(C)CC3=O)N(CC(=O)O)C3=C2C(=O)CC(C)(C)C3)cc1OC,32*,2,-3,-44
CC(C)=NNc1nc2c(c(=O)[nH]c(=O)n2C)n1CCc1ccccc1,-1,-3,-1,4
COc1ccc(CCn2c(C)c(C(C)=O)c(C(C)=O)c2C)cc1OC,-14,1,-1,-19
SMILES,PfM18AAP inh,Rin1 Abl inh,CTSL1 counter,Calb FLC
O=C(Nc1cccc(-c2nc3ccccc3[nH]2)c1)c1ccccn1,31*,0,1,-4
O=C(CSc1nnc(C2CCCCC2)o1)N1CCCCC1,-5,1,23*,11
CC[C@H](C)[C@@H](C(=O)NCCCCCCCCCCC(=O)N1CCNCC1)n1cc(CCCCCN)nn1,/,4,-1,/
CN1c2ccccc2Sc2cc(N)ccc21,37*,-2,0,-6
CC1(C)CC(=O)C=C(NNC(=O)c2ccccc2)C1,41*,1,0,5
Cc1cccc(C)c1NC(=O)CSCc1cccc(CSCC(=O)Nc2c(C)cccc2C)n1,-15,-3,-1,1
Nc1cc(CN2C(=O)c3ccccc3C2=O)cc(Cl)c1O,27,1,25*,22
O=C(Cc1ccsc1)N1CCN(S(=O)(=O)c2ccccc2F)CC1,/,1,/,/
O=C(CSc1nc2nn(-c3ccccc3)c(=O)c-2c2n1CCCCC2)c1ccc(O)c(O)c1,/,16*,/,/
CC(Nc1ncnc2ccccc12)c1ccccc1 (centres undefined),-2,1,3,76*
COc1cc(SC)ccc1C(=O)OCC(=O)NCCNC(=O)COC(=O)c1ccc(SC)cc1OC,-5,3,5,-18
NS(=O)(=O)c1ccc(CNC(=O)c2cc(-c3cccnc3)nc3ccc(Br)cc23)cc1,-2,-25,1,-2
Cc1ccnc(N=Cc2nc(-c3ccccc3Br)oc2O)c1,1,0,67*,-4

# Screening results (PubChem)
